# AHR activator = AHR activators, primary screen, cell-based, luminescence, luciferase reporter, human; actives 2.5% (n = 320,000); activation, % at 5 µM; AID 2796, 2010; AHR-responsive luciferase reporter cells; Aryl hydrocarbon receptor (Homo sapiens), P35869; in the data active = activation above about 47%;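 also: 0% = vehicle wells and 100% = reference agonist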
# SENP7 inh = SENP7 protease inhibitors, primary screen, biochemical, luminescence, uHTS; Sentrin-specific protease 7 (Homo sapiens), Q9BQF6; inhibition, % at 5 µM; actives 1.5% (n = 330,000); recombinant SENP7, Z-RLRGG-aminoluciferin luminescence, 40 min; AID 434973, 2010;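 active = inhibition above about 50% at the single test dose, limit read from the data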;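 also: plate controls were DMSO with enzyme for no effect and no enzyme buffer wells for full effect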
# SENP8 block-1 = human SENP8 protease inhibitors, primary screen, biochemical, fluorescence, Nedd8 protein substrate, uHTS. Sentrin-specific protease 8 (Homo sapiens), Q96LD8. recombinant SENP8. inhibition, % at 20 µM. actives 0.64% (n = 360,000). AID 602440, 2012; in the data active = inhibition mostly above about 40%, no sharp cut-off; inactive = mostly below about 27%
# Target sequence (Q96LD8 whole entry, looked up): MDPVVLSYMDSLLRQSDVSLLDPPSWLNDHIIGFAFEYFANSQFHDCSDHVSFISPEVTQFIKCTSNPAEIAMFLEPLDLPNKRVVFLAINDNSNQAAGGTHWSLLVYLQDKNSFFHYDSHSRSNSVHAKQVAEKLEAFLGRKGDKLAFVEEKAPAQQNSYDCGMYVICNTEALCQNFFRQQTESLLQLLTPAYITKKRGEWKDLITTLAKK
# SENP8 block-2 = SENP8 protease inhibitors, primary screen, biochemical, luminescence. Sentrin-specific protease 8 (Homo sapiens), Q96LD8. purified SENP8, Z-RLRGG-aminoluciferin cleavage. inhibition, % at 10 µM. actives 1.2% (n = 330,000); in the data active = inhibition above about 50%
# SENP6 inh = SENP6 protease inhibitors, primary screen, biochemical, luminescence, uHTS; Sentrin-specific protease 6 (Homo sapiens), Q9GZR1; Recombinant SENP6 catalytic domain, aminoluciferin luminescence; inhibition, % at 10 µM; actives 1.8% (n = 330,000); AID 2599, 2010;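 active = inhibition above about 50% at the single tested dose, limit read from the data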;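 also: plate controls were DMSO wells with enzyme for no effect and DMSO wells lacking enzyme for full effect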
# EBI2 block = EBI2 receptor antagonists, beta-arrestin recruitment, primary screen, cell-based, luminescence, 7a,25-OHC stimulation, uHTS | actives 0.81% (n = 360,000) | G-protein coupled receptor 183 (Homo sapiens), P32249 | 7a,25-OHC stimulated | inhibition, % at 5 µM; in the data active = inhibition above about 38%;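 also: enzyme fragment complementation signal reports receptor beta-arrestin coupling in cells; 0% = agonist plus DMSO wells and 100% = wells without agonist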
# Target sequence (P32249 whole entry, looked up, the tested form may be a part): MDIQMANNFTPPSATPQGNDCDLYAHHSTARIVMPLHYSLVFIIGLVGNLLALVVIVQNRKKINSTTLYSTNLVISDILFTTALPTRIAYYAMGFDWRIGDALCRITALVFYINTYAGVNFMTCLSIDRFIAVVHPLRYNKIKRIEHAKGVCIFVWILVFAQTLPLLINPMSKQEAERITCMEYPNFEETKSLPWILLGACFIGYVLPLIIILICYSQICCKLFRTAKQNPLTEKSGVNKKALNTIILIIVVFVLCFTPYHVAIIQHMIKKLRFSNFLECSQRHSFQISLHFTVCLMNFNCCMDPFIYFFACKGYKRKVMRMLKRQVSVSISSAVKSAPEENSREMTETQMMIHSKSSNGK
# SENP8 confirm = SENP8 protease inhibitors, retest, confirmation, biochemical, luminescence, single concentration | shares compounds with SENP7 inh | Recombinant SENP8, Z-RLRGG-aminoluciferin luminescence, 60 min | inhibition, % at 12.5 µM | actives 40% (n = 6,200);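 active = mean inhibition across replicates above about 50%, limit read from the data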
# SENP6 conf = SENP6 protease inhibitors, confirmation, biochemical, luminescence, single concentration; shares compounds with SENP7 inh; recombinant SENP6, Z-RLRGG-aminoluciferin luminescence; inhibition, % at 12.5 µM; actives 58% (n = 6,200); AID 488915, 2010
# SENP7 conf = SENP7 protease inhibitors, retest, confirmation, biochemical, luminescence, single concentration; shares compounds with SENP7 inh; recombinant SENP7, Z-RLRGG-aminoluciferin luminescence, 40 min; inhibition, % at 12.5 µM; actives 69% (n = 6,200); AID 488917, 2010
# Casp3 SENP sel = caspase-3 protease inhibitors, confirmation, selectivity assay for SENP inhibitor project, biochemical, single concentration | actives 60% (n = 6,200) | inhibition, % at 12.5 µM | purified caspase-3, Z-DEVD-aminoluciferin luminescence, 60 min | shares compounds with SENP7 inh;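 active = mean inhibition above about 50%, limit read from the data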;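 also: plate controls were enzyme with DMSO for no effect and wells without caspase-3 for full effect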
# Luc interf = interferes with luciferase luminescence in SENP counter-screen. shares compounds with SENP7 inh. Pre-incubated SENP8/Z-RLRGG-aminoluciferin, luciferase luminescence interference. inhibition, % at 12.5 µM. actives 39% (n = 6,200);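 active = mean inhibition above about 50% when retested at one dose, limit read from the data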;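 also: plate controls were DMSO wells with completed reaction for no effect and substrate without enzyme for full effect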
# Numbers without * were called inactive; i = inactive; . = not tested or not shown. Shown are actives, neighbours in structure and some others; about 5% of the full set was active somewhere.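 The calls were made as follows, unless noted: active = mean inhibition above about 50% in the one-dose retest (limit read from the data); inactive = the rest.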
SMILES,AHR activator,SENP7 inh,SENP8 block-1,SENP8 block-2,SENP6 inh,EBI2 block,SENP8 confirm,SENP6 conf,SENP7 conf,Casp3 SENP sel,Luc interf
O=C(Nc1ncc(Cc2ccccc2)s1)c1cccs1,11,58*,-49,40,53*,-5,57*,57*,83*,37,53*
Cc1ccc(-c2nc3cc(NS(=O)(=O)c4ccc(C)cc4)ccc3o2)cc1,-2,-1,-200,1,-13,3,.,.,.,.,.
COc1ccc(C(=O)O/N=C(\C)c2nccs2)cc1,0,97*,6,87*,79*,1,73*,96*,100*,96*,43
CCc1cc[n+](C2=C([O-])c3ccccc3C(=O)/C2=N\S(=O)(=O)c2cccs2)cc1,68*,47,90*,53*,84*,-11,36,80*,49,22,3
CCOc1ccc(Br)cc1S(=O)(=O)Nc1cccc(S(=O)(=O)N2CCOCC2)c1,.,.,12,.,.,0,.,.,.,.,.
C/C(=N\NC(=O)c1ccccc1O)C1C(=O)c2ccccc2C1=O,32,87*,36,93*,94*,6,98*,98*,102*,89*,74*
COc1cc([N+](=O)[O-])ccc1N/C=C/C(=O)c1cccs1,51*,97*,-34,53*,87*,5,33,55*,48,48,24
C#CC(=O)N(c1ccc(OC)c(OC)c1)C(C(=O)NC1CCCC1)c1cccs1 (configuration not stated),-9,-4,16,-10,-5,38,.,.,.,.,.
O=C(C1CCCO1)N1CCN(S(=O)(=O)c2cc(C(F)(F)F)ccc2Cl)CC1 (configuration not stated),.,1,1,-6,-14,-9,.,.,.,.,.
COC(=O)CN1C(=O)[C@H]2[C@@H](c3ccc(C)o3)N3C(=O)CN(CC4CC4)C(=O)[C@@]3(C)[C@H]2C1=O,-1,5,14,-6,-13,-4,.,.,.,.,.
O=c1ccn([C@@H]2O[C@H](CNCc3c(OCc4ccccc4F)ccc4ccccc34)[C@@H](O)[C@H]2O)c(=O)[nH]1,.,.,16,.,.,-9,.,.,.,.,.
CCN(CC)C(=O)COc1ccc(-c2ccccc2)cc1,-6,60*,22,46,70*,-1,55*,55*,82*,73*,66*
O=C(O)c1ccc(CSc2nc3ccccc3o2)cc1,-2,30,13,54*,75*,-5,66*,64*,86*,83*,70*
CCOc1ccccc1Nc1nc(-c2sc(NC(=O)c3cccc(Cl)c3)nc2C)cs1,64*,77*,-95,68*,84*,-11,-19,-10,-4,15,8
COC(=O)C[C@@H]1CC[C@H](NS(=O)(=O)c2ccccc2F)[C@@H](CO)O1,.,.,19,.,.,-6,.,.,.,.,.
O=[N+]([O-])c1ccccc1N/N=C/c1ccc2c(c1)OCO2,.,96*,26,82*,34,14,14,16,14,25,4
COc1ccc(OC)c(N=Nc2c(O)c3ccccc3[nH]c2=O)c1,.,.,21,.,.,-16,.,.,.,.,.
CCOC(=O)C1c2cccc(O)c2CCN1C(C)=O (configuration not stated),.,.,0,.,.,-3,.,.,.,.,.
CN1CCN(C(=O)/C=C/c2ccc([N+](=O)[O-])cc2)CC1,2,-9,22,-9,-22,22,.,.,.,.,.
COc1ccc(N(CC(=O)NCc2ccncc2)S(=O)(=O)c2ccc(C)c([N+](=O)[O-])c2)cc1,3,1,22,0,85*,-11,-2,0,-2,-1,0
Cc1ccc(NC(=O)c2cc(S(=O)(=O)N3CCCC3)cn2C)cc1C,14,0,8,-7,-16,16,.,.,.,.,.
CC1=C(C(=O)OCC2CCCO2)C(c2ccc(F)cc2)NC(=O)N1 (configuration not stated),1,1,8,-5,-8,1,.,.,.,.,.
CCC(=O)N1CCC1(C)C(=O)NS(=O)(=O)c1cccc(C#N)c1 (configuration not stated),.,.,10,.,.,-2,.,.,.,.,.
O=C(CSc1ccccn1)c1ccc(F)cc1,-1,4,1,6,23,-3,.,.,.,.,.
COc1cccc(N=Cc2c(O)c3ccccc3oc2=O)c1,29,27,-311,9,62*,5,18,22,76*,15,13
SMILES,AHR activator,SENP7 inh,SENP8 block-1,SENP8 block-2,SENP6 inh,EBI2 block,SENP8 confirm,SENP6 conf,SENP7 conf,Casp3 SENP sel,Luc interf
Cc1ccc(SC/C(O)=C(\C#N)c2nc3ccccc3s2)cc1,7,0,29,25,71*,2,6,22,13,16,8
c1ccc(-c2nc(C3CCCCC3)c3ccccc3n2)cc1,2,8,2,-14,-24,-20,.,.,.,.,.
CCOC(=O)c1csc(Nc2nc3ccc(F)cc3s2)n1,31,3,-5,-18,58*,41,1,-2,12,6,2
O=C(Cn1nc2ccccc2n1)N/N=C/c1cc([N+](=O)[O-])ccc1O,2,5,27,16,21,27,.,.,.,.,.
O=C(Nc1ccc(C(=O)N2CCCC2)cc1)c1ccccc1F,-1,77*,5,58*,69*,-6,66*,68*,91*,93*,78*
COc1ccc(-n2c(N)c(C(=O)NCC3CCCO3)c3nc4ccccc4nc32)c(OC)c1 (configuration not stated),0,38,-290,44,68*,8,-9,5,7,1,-6
COc1ccc(C(=O)Nc2ccc(N3CCCCCC3)cc2)cc1S(=O)(=O)N1CCOCC1,-1,7,3,5,1,1,.,.,.,.,.
O=C(Nc1cccc(NC(=O)c2ccco2)c1)c1ccccc1,20,-9,12,-9,-25,-11,.,.,.,.,.
COc1cc(N=Nc2ccccc2C(=O)O)ccc1O,3,2,29,-12,-6,-11,.,.,.,.,.

# Screens from PubChem.
